Inhibition data for 94 compounds are collected here from PubChem BioAssay AID429 (Emory University Molecular Libraries Screening Center, 2006).

The whole screen tested about 64,000 compounds, of which about 220 (0.34%) were called active. The sample holds actives, similar compounds and a random draw of the others, so the mix is not that of the screen.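 The calls were made as follows: active = inhibition above 50%; inactive = the rest.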

This assay deals with Heat shock protein HSP 90-alpha (Homo sapiens) (UniProt P07900). The assay can be described thus: Hsp90 geldanamycin-site probe displacement – cell lysate, fluorescence polarization, NCI-N417 lysate, primary screen (AID 429).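 Also: 0% = tracer plus lysate wells and 100% = tracer alone without lysate.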 To be noted: NCI-N417 lysate Hsp90, Cy3B-geldanamycin FP displacement; at 30 µM; stronger effect = higher value.
With `CCN(CC)S(=O)(=O)c1cccc(C(=O)Nc2cc(C)nn2-c2nc(C)cc(C)n2)c1`, the inhibition was -2.41% (inactive).
On to `C=CC1(C)CC(=O)C2(O)C(C)(O1)C(OC(C)=O)C(O)C1C(C)(C)CCC(O)C12C` (centres undefined), for which the inhibition is -0.45% (inactive).
The value for `O=C(CCCCn1c(=O)[nH]c2ccccc2c1=O)NCc1ccc2c(c1)OCO2` was -3.39% (inactive).
As for `COC(=O)[C@@H](NC(=O)NCc1cccc(OC)c1)C(C)C`, the figure is -1.26% (inactive).
On to `CCCCn1c(=S)[nH]c2ncccc2c1=O`, for which the inhibition is -6.13% (inactive).
The value for `COc1cccc(C2/C(=C(/O)c3ccc(F)cc3)C(=O)C(=O)N2CCN(C)C)c1` (centres undefined) was -1.56% (inactive); that for `C=CCn1c(N)c(S(=O)(=O)c2cccs2)c2nc3ccccc3nc21` was -4.06% (inactive); that for `O=S1(=O)CC(NCc2ccccc2)C(Nc2ccc(Cl)cc2)C1` (centres undefined) was 1.54% (inactive).
As to `Cc1ccc(C(=O)Nc2nnc(-c3cccs3)s2)cc1C`, the inhibition is -0.3% (inactive).
Regarding `O=S1(=O)CCN2C(=N1)SC1=C2CCN(Cc2ccccc2)C1`, the inhibition is 1.02% (inactive).
As to `CCCCSc1nnc(-c2ccc(NC(=O)CC)cc2)n1C`, the inhibition is -0.77% (inactive).
Consider `CCCn1c(=O)c2ccccc2n2c(SCC(=O)/C(C#N)=C(\C)N)nnc12`, for which the inhibition is -5.05% (inactive).
The value for `O=C(O)c1cscn1` was -1.54% (inactive); that for `Cn1c(=O)[nH]c(=O)c2c1nc(Br)n2CCCCSc1nc2ccccc2o1` was 2.94% (inactive).
The value for `CCOC(=O)N1CCN(C(=O)c2nn(-c3ccc(C)cc3)c(=O)c3c2c2ccccc2n3C)CC1` was -3.87% (inactive).
Turning to `COC(=O)c1cc(S(=O)(=O)NC2CCN(Cc3ccccc3)CC2)cn1C`, the inhibition was -0.68% (inactive).
As for `CC1CCCN(C(=O)c2ccc3c(c2)C(=O)N(CCC2=CCCCC2)C3=O)C1` (centres undefined), the inhibition was -1.14% (inactive).
As for `O=C(Nc1ccc(NC(=O)c2cccs2)cn1)c1ccco1`, the figure is -0.15% (inactive); as for `CCOc1ccc(CCNC(=O)C2CCN(c3ccc(N4CCOCC4)nn3)CC2)cc1OCC`, -1.25% (inactive); as for `Cc1ccc2[nH]c3c(c2c1)CN(C(=O)CN1CCN(c2ccccc2)CC1)CC3`, 92.3% (active).
The value for `Cc1noc(C)c1S(=O)(=O)N(CC(=O)Nc1ccc2c(c1)OCCO2)c1ccc(C(C)C)cc1` was -1.54% (inactive); that for `COc1ccc(Cn2cccc(NC(=O)Nc3ccc(C#N)cc3)c2=O)cc1` was -1.69% (inactive); that for `O=C(Nc1nccs1)C1CCCN1S(=O)(=O)c1cccc2cccnc12` (centres undefined) was -1.15% (inactive).
Take `CCOc1cc(CO)ccc1OCC(=O)N1CCCCC1`: the inhibition was 1.83% (inactive).
On to `CSCCC(Nc1nc2ccccc2s1)C(=O)O` (centres undefined), for which the inhibition was 2.67% (inactive).
For `COc1cc(NC(C)CCCNC(C)C)c2ncccc2c1` (centres undefined), the inhibition is 95.6% (active).
For `O=C(NCCCN1CCN(Cc2ccccc2)CC1)C1CCN(S(=O)(=O)N2CCCC2)CC1`, the inhibition is -1.77% (inactive).
Consider `O=C(NCCc1ccc(Cl)cc1)C1CC(=O)N(C2CCCCC2)C1` (centres undefined), for which the inhibition was -0.35% (inactive).
The value for `COc1nc(Oc2ccc(=O)n(C)n2)nc(N(C)C)n1` was -0.95% (inactive).
The value for `CCNc1nc(N)nc(Oc2ccc(OCC)nn2)n1` was -5.57% (inactive); that for `CCN(CC)C(=O)CSc1nnc(-c2ccc(S(=O)(=O)NCc3ccccc3Cl)cc2)o1` was 1.83% (inactive); that for `O=c1c(F)cn(C2CCCO2)c(=O)n1Cc1ccccc1Cl` (centres undefined) was -6.6% (inactive).
On to `COc1cc2c(cc1OC)C(c1ccncc1)CC(=O)N2` (centres undefined), for which the inhibition is -0.47% (inactive).
The value for `Cc1ccc(S(=O)(=O)N2CCCC2CO)cc1` (centres undefined) was -1.22% (inactive).
Consider `Nc1cc(O)cc2cccnc12`, for which the inhibition was 150% (active).
The value for `CC(=O)Oc1cccc(N2C(=O)CC(Nc3ccc(N4CCOCC4)cc3)C2=O)c1` (centres undefined) was 10.2% (inactive); that for `CCNC(=O)CCc1nc(-c2ccc(C(C)(C)C)cc2)no1` was -1.56% (inactive); that for `CCOC(=O)CSc1nc2c(sc(=S)n2CCc2ccccc2)c(=O)n1Cc1ccco1` was -1.25% (inactive).
As to `CC(C)(Oc1ccc(C2CC2(Cl)Cl)cc1)C(=O)O` (centres undefined), the inhibition was 1.49% (inactive).
The value for `O=C1[C@@H]2C(Cc3ccc(O)cc3)NC3(C(=O)Nc4ccc(F)cc43)[C@@H]2C(=O)N1c1ccc(F)cc1` (some centres undefined) was -5.22% (inactive); that for `CN(c1ccccc1)c1ccc(/C=c2\s/c(=C(/C#N)C(=O)C(C)(C)C)n(Cc3ccco3)c2=O)cc1` was 50.6% (active); that for `CCOc1ccccc1N(CC(=O)NC1CCCCC1)C(=O)CCCC(=O)Nc1ccccn1` was -0.59% (inactive).
As to `CCOC(=O)CSC1=C(C#N)C(c2sccc2C)CC(=O)N1` (centres undefined), the inhibition was -2.64% (inactive).
Take `CCN(CC)S(=O)(=O)c1ccc(C(=O)Nc2cc(Br)cc3cccnc23)cc1`: the inhibition is 1.06% (inactive).
Regarding `O=C(Nc1ccccc1-c1nnn(CC(=O)N2CCN(c3ccccc3)CC2)n1)c1cccs1`, the inhibition was 0.39% (inactive).
`CCCc1nc2ccccc2c(=O)n1NC(=O)c1c(O)c2ccccc2[nH]c1=O`: the inhibition was -3.13% (inactive).
For `O=C1C=C(NCCNc2c(F)c(F)c(CO)c(F)c2F)CCC1`, the inhibition was -1.66% (inactive).
Turning to `CC(=O)C1=C(O)C(=O)N(c2ccc(S(N)(=O)=O)cc2)C1c1ccccc1F` (centres undefined), the inhibition was -1.25% (inactive).
As to `COc1ccc(-n2nc3c(c2NC(=O)Cc2cccc(C)c2)CS(=O)C3)cc1` (centres undefined), the inhibition was -2.13% (inactive).
In the case of `Cc1cccc(Cn2c(N3CCN(c4ccccc4)CC3)nc3c2c(=O)n(C)c(=O)n3C)c1`, the inhibition was -2.67% (inactive).
As for `CN(C)CCOC(=O)C(c1ccccc1)C1(O)CCCC1` (centres undefined), the figure is -3.68% (inactive); as for `O=C(CCc1ccccc1)Nc1ccc(NC(=O)C2CC2)nc1`, -2.83% (inactive); as for `O=C(NC1CCCCC1)N1CCc2[nH]c3ccccc3c2C1`, -4.69% (inactive).
For `CCCn1c(=O)c2[nH]c(-c3ccc(OCC(=O)NCCN)cc3)nc2n(CCC)c1=O`, the inhibition is -4.59% (inactive).
As for `O=C(NCCN1CCOCC1)c1c(F)c(F)c(F)c(F)c1F`, the figure is -0.16% (inactive); as for `O=c1cc(-c2ccccc2)[nH]c2nc(Cl)ccc12`, -1.33% (inactive).
As for `Cc1cccn2c(=O)c3cc(C(=O)N4COCC4(C)C)n(C)c3nc12`, the inhibition was 0.48% (inactive).
As for `Cc1ccc(C)c(NS(=O)(=O)c2cc(Br)cnc2N)c1`, the inhibition is 0.39% (inactive).
As for `O=C(Nn1cnc2ccccc2c1=O)c1ccc(F)cc1Cl`, the figure is -2.64% (inactive).
For `CC12CCC(C(=O)N(CCC#N)CCC#N)(CC1=O)C2(C)C` (centres undefined), the inhibition was -2.19% (inactive).
Turning to `COc1cc(NCCCC#N)c2ncccc2c1`, the inhibition is -2.3% (inactive).
The value for `O=C(Nc1nsc(-c2ccccc2)n1)c1ccncc1` was 1.14% (inactive); that for `NS(=O)(=O)c1ccc(CCNC(=O)Nc2ccc(Cl)cc2)cc1` was -2.49% (inactive).
As for `Cc1cc(C)c2nc(N3CCCC3)c(C#N)cc2c1`, the figure is 4.01% (inactive); as for `COc1ccccc1OCCOc1ccc(/C=N/n2cnnc2)cc1`, -1.96% (inactive).
The value for `CCOC(=O)Nc1ccc2c(c1)N(C(=O)CN1CCN3CCCC3C1)c1ccccc1CC2` (centres undefined) was -6.22% (inactive).
With `CN(c1ccc(C(=O)NCCC2=CCCCC2)cc1)S(C)(=O)=O`, the inhibition was -2.17% (inactive).
The value for `CCOC(=O)C1CCN(C(=O)COc2cc(C)c(Br)c(C)c2)CC1` was -0.95% (inactive).
In the case of `Cc1cc(C(F)(F)F)n2ncc(-c3ccccc3)c2n1`, the inhibition is -3.41% (inactive).
On to `O=C(CN(c1ccc2c(c1)OCCO2)S(=O)(=O)c1ccccc1)Nc1ccc2c(c1)OCO2`, for which the inhibition was 31.2% (inactive).
As to `COc1cccc(Nc2ncccc2C(=O)O)c1`, the inhibition was 1.09% (inactive).
As for `O=C(CCC(=O)OCC(F)(F)C(F)F)NCc1ccccc1`, the inhibition is -3.91% (inactive).
As for `O=C(CCOc1ccccc1)NCc1ccccc1`, the figure is 2.46% (inactive); as for `Nn1c(SCC(=O)NC(=O)NC2CCCC2)nnc1-c1ccccc1F`, -5.58% (inactive); as for `CCOc1cccc(/C(O)=C2/C(=O)C(=O)N(CCOC)C2c2ccncc2)c1` (centres undefined), 2.34% (inactive).
For `CC(C)n1c(NCc2c[nH]c3ccccc23)nc2ccccc21`, the inhibition was 1.28% (inactive).
Take `CCSc1nc2c(c(=O)[nH]1)C(c1cccnc1)C(C(=O)OC(C)C)=C(C)N2` (centres undefined): the inhibition is -0.2% (inactive).
For the compound `COc1ccc(-n2c(SCC(=O)NCc3cccs3)nnc2-c2ccoc2C)cc1`, the inhibition is -1.94% (inactive).
As for `Oc1ccc(Cn2cc[nH]c2=S)cc1`, the figure is -2.1% (inactive); as for `COc1ccc(CNC2CCCCC2)cc1`, -2.8% (inactive); as for `CC(=O)Oc1cc2c(C(=O)NCCN3CCOCC3)c(C)oc2c2ccccc12`, 91% (active).
The value for `CCCOC(=O)Cc1c(O)c2ccccc2[nH]c1=O` was 1.56% (inactive); that for `CNc1ncnc2c1ncn2[C@@H]1O[C@H](CO)[C@H](O)C1O` (some centres undefined) was -3.44% (inactive).
On to `Cc1noc(C)c1C(=O)NC(C)c1ccc2c(c1)OCO2` (centres undefined), for which the inhibition was -9.41% (inactive).
In the case of `CC(=O)c1c(C)c[nH]c1C`, the inhibition is 3.14% (inactive).
As for `CC(C)C[C@H](NC(=O)[C@H](O)[C@H](N)Cc1ccccc1)C(=O)O`, the figure is -2.1% (inactive); as for `O=c1cc(CSc2ccccn2)nc(N2CCN(c3ccccc3)CC2)[nH]1`, -2.49% (inactive); as for `CCCc1nc2ccccc2c(=O)n1/N=C/c1ccc(O)c(O)c1`, 70.7% (active).
For `O=C(CCC(=O)c1cccs1)NCc1ccccc1`, the inhibition is -2.27% (inactive).
For `O=C(O)CCC(=O)N(Cc1ccco1)c1nc(-c2ccccc2)cs1`, the inhibition was -1.19% (inactive).
With `O=C(NCc1cn2ccsc2n1)Nc1cccc(Cl)c1`, the inhibition is -4.35% (inactive).
The value for `COc1ccc(C2CC(c3ccc(C)cc3)Nc3ncnn32)cc1` (centres undefined) was -1.24% (inactive); that for `COc1cc(NCS(=O)(=O)c2ccc(C)cc2)c2ncccc2c1` was -1.2% (inactive); that for `Cc1ccc(N2CCN(c3ccc(C)cc3)C2c2ccccn2)cc1` was 0.05% (inactive).
